According to PubChem BioAssay (NCI):
“And” between values parts separate entries of the source, which are not always exact repeats. Equal entries are not always repeated. About 79,000 compounds went through this panel and 15% of them were active in at least one assay; those are over-represented in the sample as a whole. Rule as the data show it: active = growth inhibition above about 70%; inactive = the rest.

Legend:
[1] = NCI Yeast Anticancer Drug Screen. Data for the rad50 strain (AID 155);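 also: 0% = growth of vehicle-only cultures of the same strain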; settings: S. cerevisiae rad50 strain growth inhibition, stronger effect = higher value; at 50.0 µM unless noted
Summary of the method: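 Cells are treated with compound, grown, and their growth is then scored against vehicle-only cultures of the same repair-deficient yeast strain.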

[2] = NCI Yeast Anticancer Drug Screen. Data for the mec2-1 strain (AID 157); settings: S. cerevisiae mec2-1 strain, stronger effect = higher value; at 50.0 µM unless noted
Summary of the method: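 Growth inhibition is read against vehicle-treated controls after compound exposure of the mec2-1 yeast strain, which is defective in DNA damage repair or cell cycle control.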

[3] = NCI Yeast Anticancer Drug Screen. Data for the sgs1 mgt1 strain (AID 161);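 also: 0% = growth of cultures given vehicle only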; settings: S. cerevisiae sgs1 mgt1 strain, stronger effect = higher value; at 50.0 µM unless noted
Summary of the method: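 Growth of a repair-deficient yeast mutant was monitored after compound treatment and expressed as inhibition relative to vehicle-treated cultures.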

[4] = NCI Yeast Anticancer Drug Screen. Data for the cln2 rad14 strain (AID 165);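 also: 0% = growth equal to vehicle treated cultures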; settings: S. cerevisiae cln2 rad14 strain, stronger effect = higher value; at 50.0 µM unless noted
Summary of the method: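 Growth inhibition, relative to vehicle-treated controls, is the read-out. The test organism is a yeast strain with defined genetic alterations, cln2 rad14.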

[5] = NCI Yeast Anticancer Drug Screen. Data for the bub3 strain (AID 167); settings: S. cerevisiae bub3 mutant strain, stronger effect = higher value; at 50.0 µM unless noted
Summary of the method: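 Part of a panel of yeast mutants defective in DNA damage repair or cell cycle regulation. Each strain is grown with compound, and inhibition is calculated relative to solvent-treated cultures.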

[6] = NCI Yeast Anticancer Drug Screen. Data for the mlh1 rad18 strain (AID 175); settings: S. cerevisiae mlh1 rad18 strain growth inhibition, stronger effect = higher value; at 50.0 µM unless noted
Summary of the method: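 Cells of a genetically altered yeast strain, deficient in DNA damage repair, were treated with compound. Their growth was then compared with that of vehicle-treated cultures to give inhibition.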

Measured: growth inhibition

CC1(C)C2CC(C(=O)O)C1C2 (stereo not given)
inactive: [1] 2.75% | [2] 5.8% | [3] 2.05% | [4] 3.8% | [5] -10.8% | [6] -19.1%

CC1OC(Cl)CC(NC(=O)C(F)(F)F)C1OC(=O)C(F)(F)F (stereo not given)
inactive: [1] -0.55% | [2] -1.7% | [3] -5.55% | [4] -17.8% | [5] 14.2% | [6] 13.9%

Clc1ccccc1NN(Cc1ccncc1)c1ccccc1Cl
inactive: [1] 55.6% | [2] 23.1% | [3] 23.7% | [4] 26.9% | [5] 34.1% | [6] 53.1%

Cc1ccc2[nH]c(=O)[nH]c(=O)c2c1
inactive: [1] -5.85% | [2] -5% | [3] -4.5% | [4] -45.2% | [5] -3.5% | [6] -12.7%

O=S(=O)(N/N=C1\CC2CCC1C2)c1ccccc1 (stereo not given)
inactive: [1] -7.05% | [2] -16.1% | [3] -16.9% | [4] 27.8% | [5] 21.4% | [6] 4.4%

O=C1NC(=O)C2C3OC(C(Cl)C3Cl)C12 (stereo not given)
inactive: [1] 0.8% and 18.2% | [2] -19.5% and 11.5% | [3] -7.85% and 12.5% | [4] 20.4% and 42.7% | [5] -4.95% and 7.95% | [6] -7.85% and -1.25%

CC1CCCN1CCOC(=O)C(c1ccccc1)C1CCCC1 (stereo not given)
inactive: [1] -4.65% | [2] 35.5% | [3] 32.1% | [4] -4.7% | [5] 3.3% | [6] 11.2%

CN(C)Cc1cc(C(=O)/C=C/c2ccc(Cl)c(Cl)c2)cc(CN(C)C)c1O
inactive: [1] -1.95% | [2] -14.4% | [3] 6.3% | [4] 31.9% | [5] 2.15% | [6] -3.3%

CCCCOC(=O)COc1c(Cl)ccc(Cl)c1Cl
inactive: [1] 6.95% | [2] -0.75% | [3] 7% | [4] -3.5% | [5] 11.3% | [6] 6.7%

CC(C)N=C(N)N=C(N)N
inactive: [1] 30.9% | [2] 13.5% | [3] 3.85% | [4] 3.9% | [5] 30.2% | [6] -3.2%

COc1ccccc1NC(=O)C1=C(C)NC(C)=C(C(=O)Nc2ccccc2OC)C1c1ccc(C)cc1
inactive: [1] 12.7% | [2] -10.3% | [3] 3.75% | [4] 12.1% | [5] 12.3% | [6] -0.85%

OC1c2ccccc2C2c3ccccc3C1C2Cl (stereo not given)
inactive: [1] 43.8% | [2] 5.9% | [3] 25.8% | [4] 35.3% | [5] -5.7% | [6] 39.8%

COCCN=Cc1ccc(N(C)C)cc1
inactive: [1] 4.35% | [2] -4.8% | [3] -3.05% | [4] -26.4% | [5] 7.45% | [6] 3.7%

O=C1c2cc(Cc3ccccc3)c(=O)c(Cc3ccccc3)cc2C(=O)c2cc(Cc3ccccc3)c(=O)c(Cc3ccccc3)cc21
inactive: [1] 23% | [2] -11.3% | [3] -11.3% | [4] -26% | [5] -6.35% | [6] 20.3%

COCC(C)OC(=O)COc1ccccc1 (stereo not given)
inactive: [1] 1.05% | [2] -21.6% | [3] -10.4% | [4] -46.5% | [5] -4.35% | [6] -6.65%

C/C(CCCCCCCCCCCC/C(C)=N\Nc1ccc([N+](=O)[O-])cc1[N+](=O)[O-])=N/Nc1ccc([N+](=O)[O-])cc1[N+](=O)[O-]
inactive: [1] -15.8% | [2] 5.25% | [3] -3.2% | [4] 27.2% | [5] 2.3% | [6] 31.6%

O=C(O)CCC(=O)CCC(=O)O
inactive: [1] 13.7% | [2] -8.85% | [3] 3.6% | [4] 2% | [5] -14.6% | [6] 7.2%

CC(C)CCC[C@@H](C)[C@H]1CC[C@H]2[C@@H]3CCC4=CC(=O)NCC[C@]4(C)[C@H]3CC[C@]12C
inactive: [1] 12.8% | [2] -3.25% | [3] 34.6% | [4] 27.2% | [5] -9.35% | [6] 15.9%

O=C(CC(=O)N1N=C(n2ccc3ccccc32)CC1c1ccccc1)Nc1ccc(Cl)cc1 (stereo not given)
inactive: [1] -25.3% | [2] -7.7% | [3] -16.8% | [4] 7.1% | [5] -4.35% | [6] -5%

NC(=O)CC(NC(=O)CCl)C(=O)O (stereo not given)
inactive: [1] -12.3% and -15% | [2] -24.8% and -8.15% | [3] 2.1% | [4] 12.4% | [5] -0.35% | [6] -22.4% and -16.1%

Cc1c(Cl)cccc1NC(=O)COc1ccc(Cl)cc1
inactive: [1] 16.4% | [2] 9.4% | [3] 4.2% | [4] -3.7% | [5] 6.5% | [6] 4.05%

CC(=O)Nc1cc(C)cc(CO)c1C
inactive: [1] 13.6% | [2] -3.05% | [3] -10.1% | [4] -23.6% | [5] -1.15% | [6] -26.6%

O=C(O)CCNC(=O)CNC(=O)OCc1ccccc1
inactive: [1] 3.9% | [2] 10.6% | [3] -2.85% | [4] 5.55% | [5] -0.25% | [6] -9.65%

CCOC(=O)c1nc(N)nc(N)c1-c1ccc(Cl)cc1
inactive: [1] 3.6% | [2] 10.7% | [3] -3.4% | [4] -4.9% | [5] 15.6% | [6] -1.2%

C=C(C)[C@H]1CC(=O)[C@@]2(C)C[C@H]3O[C@]3(C)CC/C=C(\C)CC[C@H]12
inactive: [1] 20.2% | [2] 14.4% | [3] 33.2% | [4] 15.1% | [5] 31.1% | [6] 51.5%

CC1CC(OCCO)CC(C)(C)C1 (stereo not given)
inactive: [1] 13% | [2] 0.5% | [3] 6.95% | [4] -8.8% | [5] 14.9% | [6] 7.2%

NC(=S)/N=C/C=C\c1ccccc1
inactive: [1] -10.6% | [2] 2.3% | [3] 5.25% | [4] 0.35% | [5] -13.8% | [6] -7.7%

Nc1ccccc1S(=O)(=O)Nc1c(N)nc(SCC(=O)O)[nH]c1=O
inactive: [1] -15.4% | [2] -21.9% | [3] -10% | [4] -4.2% | [5] -12.9% | [6] 0.65%

O=C(CSc1n[nH]c(=S)c2nc[nH]c12)c1ccc(Br)cc1
inactive: [1] 11.7% | [2] -0.2% | [3] 21.6% | [4] 33.1% | [5] -0.4% | [6] -8.65%

CCCOC(=O)c1cccnc1
inactive: [1] -13.2% | [2] -29.6% | [3] -14.7% | [4] 0.7% | [5] -6.75% | [6] -8.65%

CCCC1([N+]2(C)CCCC2)CS(=O)C1CC (stereo not given)
inactive: [1] -3.8% | [2] 8.45% | [3] -3% | [4] -4.8% | [5] 5.8% | [6] -13.3%

O=C(c1ccccc1)C(C(Nc1ccccc1)c1ccccc1)N1CCOCC1 (stereo not given)
inactive: [1] 6.65% | [2] -5% | [3] -16% | [4] -47.3% | [5] 27.4% | [6] 22.6%

CCC(=O)OC(CCC1CCCO1)CCC1CCCO1 (stereo not given)
inactive: [1] 11.5% | [2] 12.2% | [3] 3.75% | [4] 12.4% | [5] 22.9% | [6] -3.55%

O=C(Cc1nc2ccccc2o1)C(=O)Nc1ccccc1C(F)(F)F
inactive: [1] -16.5% | [2] -4.9% | [3] -2.8% | [4] 7.2% | [5] 2.75% | [6] 17.6%

CCN(CC)CCN1CC(=O)N2CCCCN2C(=O)C1
inactive: [1] 17.2% | [2] 4.5% | [3] 14.9% | [4] 13.4% | [5] 7.85% | [6] 10.6%

COc1ccccc1C(=O)N/N=C/c1cccc([N+](=O)[O-])c1
inactive: [1] -2.15% | [2] 3.1% | [3] 13.7% | [4] -11.7% | [5] 29.1% | [6] 4.75%

Cc1cc(=O)oc2c(C)c(OCCCOc3ccc4c(C)cc(=O)oc4c3C)ccc12
inactive: [1] -29.8% | [2] -15.6% | [3] -6.1% | [4] 11.1% | [5] -30.8% | [6] -34.3%

CC(=O)OC1C(Br)CCCC1Br (stereo not given)
inactive: [1] -26% | [2] 4.25% | [3] 1.75% | [4] 1.9% | [5] 0.45% | [6] 15.8%

Nc1nc(Cl)c(N)c(NCC2(CO)CC(Cc3ccccc3)C2)n1 (stereo not given)
inactive: [1] 26.4% | [2] -35.4% | [3] 18.9% | [4] 7.6% | [5] 31% | [6] 15.1%

CC(CC(C)C(=O)O)C(=O)O (stereo not given)
inactive: [1] -13.5% | [2] -28.2% | [3] -24.1% | [4] 0.4% | [5] -47.8% | [6] 3.25%
